High-throughput results from PubChem BioAssay.
NCOA2 inhibitor – inhibits human steroid receptor coactivator 2. HEK293 GAL4-SRC2 luciferase reporter, luminescence. inhibition, % at 9 µM. 0.17% of 370,000 active. AID 651957;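 active = inhibition above the mean inhibition of all tested compounds plus 3 SD, set per campaign, cut at about 52% in these data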;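 also: 0% = DMSO treated cells and 100% = cells given Gossypol at 36 µM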
NR2F2 inh – inhibitors of human COUP-TFII (NR2F2); P24468; HEK293T NGFI-A luciferase reporter, luminescence; inhibition, % at 8.6 µM; 0.7% of 370,000 active;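 active = inhibition above a per-plate cutoff, mean inhibition of test wells between control levels plus 3 SD, cut at about 38% in these data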;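 also: cells cotransfected with COUP-TFII expression vector driving the NGFI-A reporter; 0% = median of COUP-TF2 test wells and 100% = reporter-only cells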
SRC1 inh – human NCOA1 inhibition; Q15788; HEK293 GAL4-SRC1 luciferase reporter, luminescence; inhibition, % at 3.6 µM; 0.12% of 360,000 active;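 active = inhibition above the campaign mean plus 3 SD, with each screening campaign given its own cutoff, cut at about 60% in these data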;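 also: 0% = DMSO treated cells and 100% = gossypol at 36 µM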
LRH-1 inv ag – NR5A2 inverse agonism in reporter assay | O00482 | HEK293T StAR-luciferase reporter, LRH-1 transfected, 24 h | inhibition, % at 3.6 µM | 0.13% of 360,000 active;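 active = inhibition above the mean inhibition of all tested compounds plus 3 SD, cut at about 73% in these data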;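 also: 0% = DMSO wells and 100% = reporter-only cells lacking LRH-1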
NCOA3 inh – inhibitors of human steroid receptor coactivator 3 (SRC3) | Q9Y6Q9 | HEK293 GAL4-SRC3 luciferase reporter, luminescence | inhibition, % at 3.6 µM | 0.17% of 360,000 active;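 active = inhibition above a per-campaign cutoff, the mean of all compounds plus 3 SD, cut at about 60% in these data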;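 also: 0% = DMSO-treated cells and 100% = gossypol-treated cells at 36 µM; higher means less SRC3-driven luciferase light from the GAL4 reporter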
Target sequence (Q9Y6Q9 whole entry, looked up, the tested form may be a part): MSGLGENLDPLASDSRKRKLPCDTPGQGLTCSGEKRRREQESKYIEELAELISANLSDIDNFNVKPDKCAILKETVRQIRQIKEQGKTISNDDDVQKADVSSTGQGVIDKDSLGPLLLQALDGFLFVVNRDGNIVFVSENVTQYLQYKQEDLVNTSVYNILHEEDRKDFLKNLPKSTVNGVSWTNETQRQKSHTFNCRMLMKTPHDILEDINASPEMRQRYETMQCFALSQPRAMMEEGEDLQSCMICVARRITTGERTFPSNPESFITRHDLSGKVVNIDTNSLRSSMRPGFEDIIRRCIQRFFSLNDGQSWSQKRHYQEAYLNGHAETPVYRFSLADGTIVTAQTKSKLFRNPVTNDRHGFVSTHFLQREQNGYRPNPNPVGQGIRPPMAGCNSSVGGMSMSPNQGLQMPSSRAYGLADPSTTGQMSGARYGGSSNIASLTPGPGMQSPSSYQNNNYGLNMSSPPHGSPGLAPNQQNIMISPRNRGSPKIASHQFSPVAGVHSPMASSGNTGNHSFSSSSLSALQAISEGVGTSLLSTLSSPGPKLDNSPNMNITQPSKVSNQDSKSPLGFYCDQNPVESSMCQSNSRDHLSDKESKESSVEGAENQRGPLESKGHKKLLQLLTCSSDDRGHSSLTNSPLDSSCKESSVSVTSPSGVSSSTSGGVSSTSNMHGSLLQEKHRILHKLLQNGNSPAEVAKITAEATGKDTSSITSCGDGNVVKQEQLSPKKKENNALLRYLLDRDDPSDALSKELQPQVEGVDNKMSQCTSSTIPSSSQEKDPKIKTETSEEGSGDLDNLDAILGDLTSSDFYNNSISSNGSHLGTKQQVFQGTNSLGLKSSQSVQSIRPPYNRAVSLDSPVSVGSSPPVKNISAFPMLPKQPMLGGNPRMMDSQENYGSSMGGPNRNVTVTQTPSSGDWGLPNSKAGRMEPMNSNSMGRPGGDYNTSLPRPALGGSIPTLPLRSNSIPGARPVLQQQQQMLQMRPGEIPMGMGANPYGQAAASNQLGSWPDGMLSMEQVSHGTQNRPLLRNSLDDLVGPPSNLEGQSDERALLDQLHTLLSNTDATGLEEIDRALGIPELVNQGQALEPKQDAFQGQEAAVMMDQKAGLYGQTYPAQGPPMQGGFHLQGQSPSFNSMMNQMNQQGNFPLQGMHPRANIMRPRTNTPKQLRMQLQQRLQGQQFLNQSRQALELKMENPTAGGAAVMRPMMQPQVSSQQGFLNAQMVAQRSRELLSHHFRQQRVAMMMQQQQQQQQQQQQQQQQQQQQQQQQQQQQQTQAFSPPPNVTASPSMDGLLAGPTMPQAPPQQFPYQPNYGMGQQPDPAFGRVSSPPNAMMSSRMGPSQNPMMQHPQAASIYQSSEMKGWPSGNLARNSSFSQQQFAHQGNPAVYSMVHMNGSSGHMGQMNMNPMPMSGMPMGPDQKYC
GalR3 antag – blocks the human galanin receptor 3; O60755; HEK293 GalR3-CNG cAMP membrane potential fluorescence; galR3 body fused to GalR1 C-terminus; inhibition, % at 3 µM; 0.44% of 360,000 active;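 active = inhibition above the screen-wide average plus 3 SD, cut at about 13% in these data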;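 also: forskolin and galanin both at EC90 stimulate the cells; cAMP rise reported by CNG channel membrane potential dye signal; 0% = forskolin plus galanin with DMSO and 100% = forskolin alone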
GalR3 conf – GalR3 (human) antagonism, confirmation; shares compounds with GalR3 antag; HEK293 GalR3 CNG cAMP biosensor, membrane potential fluorescence; galR3 fused to GalR1 carboxy tail; challenged with forskolin and galanin at EC90; inhibition, % at 3 µM; 59% of 1,600 active; AID 652245;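 active = inhibition above the primary screen's cutoff, the mean inhibition of all screened compounds plus 3 SD, cut at about 13% in these data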;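 also: 0% = forskolin plus galanin and 100% = forskolin alone with DMSO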
CNG parental – acts as nonspecific agonist in parental HEK-CNG cells | shares compounds with GalR3 antag | HEK293-CNG parental cells, cAMP membrane potential fluorescence; normalised: DMSO wells 0%, forskolin wells 100% | activation, % at 3 µM | 10% of 1,600 active | AID 652268; in the data active = activation above about 1.3%
* = called active by the depositor; / = no result shown. In the library only some 1.1% were active in any assay of this set; here they are far more common.

SMILES	NCOA2 inhibitor	NR2F2 inh	SRC1 inh	LRH-1 inv ag	NCOA3 inh	GalR3 antag	GalR3 conf	CNG parental
COc1ccc([C@H]2C=C(C(=O)O)O[C@@H](OCCCCO)C2)cc1	-0.3	-46.9	-1.3	0.9	9.1	17.5*	-1.2	0.4
Cc1ccc(NC(=S)NNC(=O)CSc2nnc(SCc3cccc4ccccc34)s2)cc1	-0.5	-13.0	/	/	/	/	/	/
COc1cc2c(cc1OC)-c1cc(Nc3ccccc3C)nc(=O)n1CC2	-48.3	-26.8	-19.3	-26.6	-60.6	46.3*	53.0*	0.6
Nc1ncnc2c1ncn2[C@H]1C[C@H](O)[C@@H](CO)O1	20.8	3.2	-2.3	-16.8	9.9	-0.8	/	/
COc1ccc(CNc2ncnc3c2[nH]c2cc(OC)c(OC)cc23)cc1	-12.0	-24.9	-20.8	-15.5	14.2	0.1	/	/
CCOc1ccc(CN(C(=O)c2cc(=O)c3cc(C)cc(C)c3o2)C2CCS(=O)(=O)C2)cc1 (stereo not drawn)	-17.5	-9.2	8.0	11.2	-8.8	16.7*	2.4	0.5
S=c1[nH]nc(-c2cc(-c3ccccc3)n[nH]2)n1/N=C/c1cccc2ccccc12	2.5	9.5	/	/	/	/	/	/
CS(=O)(=O)c1ccc(NC(=O)C2CCCN(C(=O)c3ccc(Cl)cc3)C2)cc1 (stereo not drawn)	-7.9	7.9	9.8	10.4	13.4	-1.4	/	/
C/C=C/C(=O)Nc1cccc(C2=NOC3(C2)C[C@@H](C(N)=O)N(C(=O)c2cc([N+](=O)[O-])cc([N+](=O)[O-])c2C)C3)c1 (stereo partly drawn)	6.9	-1.3	-5.2	-0.2	-13.3	13.4*	1.2	0.2
COc1cc(NC(=O)CSc2nc(C)cc(=O)[nH]2)cc(OC)c1	-18.5	1.7	/	/	/	/	/	/
COc1ccc(CNS(=O)(=O)/C=C/c2ccc(OC)cc2CNC(=O)OC(C)(C)C)cc1	-25.7	-7.3	/	/	/	/	/	/
COc1ccc(C(=O)C(CN2CCOCC2)c2ccccc2)cc1F (stereo not drawn)	36.6	-21.5	16.1	-14.1	24.1	27.7*	1.4	0.1
Cc1nc(SCc2nc3ccc(C(=O)c4ccccc4)cc3[nH]2)c2oc3ccccc3c2n1	-18.8	-14.8	-45.8	12.1	-19.8	13.8*	21.9*	0.4
O=C(O)c1ccc(NC(=S)NC(=O)c2ccc(-c3ccc(Br)cc3)o2)cc1	5.1	-5.4	-3.5	10.5	-26.5	12.6*	-19.3	1.7*
N#CC(C#N)C(c1ccsc1)c1c(-c2ccccc2)[nH][nH]c1=O (stereo not drawn)	2.7	3.1	-15.4	18.1	-0.5	14.2*	16.9*	2.8*
COc1cc(/C=N/NC(=S)N/N=C/c2cc(OC)c(OC)c(OC)c2)cc(OC)c1OC	-31.2	-34.6	-3.6	5.8	-25.1	19.7*	15.5*	0.1
Cc1cccc(CNC(=S)OC2CCC23CCC(c2ccccc2)CC3)c1 (stereo not drawn)	14.8	-8.6	/	/	/	/	/	/
C[C@H]1[C@@H](NCc2ccccc2)CC[C@@]23CCCN2C(=O)CCC[C@@H]13	/	0.1	/	/	/	/	/	/
CCOc1ccccc1OCC(=O)N/N=C(\C)Cc1ccc(OC)cc1	27.7	-48.3	-4.5	20.5	9.8	22.4*	-1.6	1.0
Cc1oc(-c2ccccc2)cc1C(=O)Nc1cccc(/C=C\C(=O)O)c1	-11.2	-1.7	5.5	19.6	-2.0	70.9*	91.4*	0.2
CC(C)=CCc1c2c(c3occ(-c4ccc(O)cc4)c(=O)c3c1O)C=CC(C)(C)O2	-6.5	-1.2	2.3	-4.3	14.3	20.3*	24.3*	0.3
N#Cc1c([N+](=O)[O-])cc([N+](=O)[O-])cc1S(=O)(=O)Cc1ccccc1	61.0*	6.0	-8.5	31.6	-23.2	63.7*	25.4*	-0.6
Cc1cc(F)ccc1N1CCC(N2CCN(C(C)C)C(CCO)C2)CC1 (stereo not drawn)	2.5	0.0	-13.7	18.9	-4.1	17.7*	0.8	0.9
CC1CC(=O)NN=C1c1ccc(NCCO)c([N+](=O)[O-])c1 (stereo not drawn)	-25.0	-8.4	2.7	1.1	-38.5	64.3*	71.2*	-0.2
O=C(NCc1ccc(Cl)c(Cl)c1)O[C@H]1CC[C@@]23CCCN2C(=O)CCC[C@H]3C1	/	11.2	/	/	/	/	/	/
SMILES	NCOA2 inhibitor	NR2F2 inh	SRC1 inh	LRH-1 inv ag	NCOA3 inh	GalR3 antag	GalR3 conf	CNG parental
Cc1ccc(Sc2sc(=O)n(C)c2S(=O)(=O)c2ccc(C)cc2)cc1	14.5	5.8	7.9	11.8	14.1	20.2*	2.3	0.4
CC[C@H](CCCCCC#N)CCC(=O)N(c1ccccc1)c1ccccc1	6.5	22.4	/	/	/	/	/	/
CN1C(=O)C(CC(=O)Nc2ccc(F)cc2)N(Cc2cccs2)C1=S (stereo not drawn)	-19.3	-12.1	7.4	0.4	12.9	15.5*	3.9	-0.6
O=C(NCCc1nc2ccccc2n1C/C=C/c1ccccc1)C1CCCCC1	/	18.5	/	/	/	/	/	/
CCCC1CCC2(CC1)CCC2OC(=O)Nc1ccc(F)cc1 (stereo not drawn)	/	20.0	/	/	/	/	/	/
COC1=C[C@H](C(=O)NCc2ccccc2)[C@H](C)[C@@H](c2ccccc2)CC1=O	-12.7	3.6	/	/	/	/	/	/
Cc1ccc(NC(=O)CSc2ncnc3ccccc23)cc1S(=O)(=O)N1CCCCCC1	33.9	37.4	-1.4	6.8	20.3	95.8*	108.1*	-1.5
Cc1cccc(Oc2ccc(NC(=O)c3ccccc3C(=O)O)cc2)c1C	-38.5	24.8	-29.2	22.0	-7.7	-3.7	/	/
Nc1[nH]n2c(=O)c3c(nc2c1N=Nc1ccc(Cl)cc1)CCCC3	-16.2	4.6	-7.5	-11.5	-14.7	3.0	/	/
COCCOC(=O)c1[nH]c2c(c1C)C(=O)CC(c1cc(OC)ccc1OC)C2 (stereo not drawn)	-25.5	-21.6	5.9	1.0	5.4	-2.6	/	/
CCOC(=O)CC[C@@]1(C(=O)OCC)C[C@@H](CC(=O)NCc2cccs2)C(=O)N2CCCC=C21	18.1	-7.7	/	/	/	/	/	/
Cc1ccccc1NC(=O)OC1CCC12CCC(c1ccccc1)CC2 (stereo not drawn)	9.2	-5.1	/	/	/	/	/	/
COC(=O)c1ccc(-c2ccc3c(c2)[C@]2(CCC[C@@H](O)[C@@H]2NC(=O)CCc2ccccc2)C(=O)N3Cc2ccccc2)cc1	-26.1	9.5	/	/	/	/	/	/
CCOC(=O)Cc1csc(NC(=O)c2cc(=O)c3ccccc3o2)n1	13.0	6.8	-7.0	-6.8	-10.4	91.8*	89.9*	0.2
N#CCC[C@@H]1CC[C@]2(CCCN(C(=O)c3ccco3)C2)O1	12.4	-17.2	/	/	/	/	/	/
CC(=O)Nc1ccc(S(=O)(=O)Oc2ccc(N3C(=O)C4CCCCC4C3=O)cc2)cc1 (stereo not drawn)	-11.6	34.3	0.6	18.0	4.5	42.0*	38.9*	-1.0
COc1ccc(OC)c(S(=O)(=O)N2CCC(C(=O)N3CCN(C4CCCCC4)CC3)CC2)c1	-31.3	-1.9	/	/	/	/	/	/
CCn1c2ccccc2c2cc(NC(=O)COC(=O)c3cc(F)cc(F)c3)ccc21	-4.6	-5.8	/	/	/	/	/	/
